Compound activity (PubChem BioAssay)
12-LOX inh = blocks human arachidonate 12S-lipoxygenase. 580,000 tested, 1.1% active. Potency, µM (series often up to 108 µM), actives largely listed as inhibitors. purified 12hLO, xylenol orange hydroperoxide absorbance. AID 1671190. P18054
Target sequence (P18054 whole entry, looked up): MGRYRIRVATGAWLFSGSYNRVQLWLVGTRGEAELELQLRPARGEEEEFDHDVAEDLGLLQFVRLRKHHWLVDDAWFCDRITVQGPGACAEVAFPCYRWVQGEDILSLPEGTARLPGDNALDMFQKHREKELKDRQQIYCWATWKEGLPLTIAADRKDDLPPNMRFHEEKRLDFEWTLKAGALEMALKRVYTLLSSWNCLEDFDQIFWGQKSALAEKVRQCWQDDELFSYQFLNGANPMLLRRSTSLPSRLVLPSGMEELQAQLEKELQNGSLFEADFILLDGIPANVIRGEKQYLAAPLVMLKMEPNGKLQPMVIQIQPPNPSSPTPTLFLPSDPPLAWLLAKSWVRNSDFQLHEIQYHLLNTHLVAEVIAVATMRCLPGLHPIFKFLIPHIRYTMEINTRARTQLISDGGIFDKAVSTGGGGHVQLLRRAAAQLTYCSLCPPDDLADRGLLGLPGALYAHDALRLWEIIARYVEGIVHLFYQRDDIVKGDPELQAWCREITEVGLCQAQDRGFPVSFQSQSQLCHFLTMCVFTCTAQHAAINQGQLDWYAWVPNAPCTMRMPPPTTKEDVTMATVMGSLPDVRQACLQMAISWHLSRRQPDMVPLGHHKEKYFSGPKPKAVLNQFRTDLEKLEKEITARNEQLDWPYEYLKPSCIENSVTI
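Purified human 12hLO at 150 nM in 25 mM Hepes, 0.01% Triton X-100, pH 7.0, preincubated 15 min at room temperature with compound. Reaction started with 40 uM arachidonic acid, 30 min at room temperature. Hydroperoxide measured by Fe-xylenol orange, 573/405 nm absorbance ratio.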
A549 viability = kills or reduces viability of A549 cells in Nrf2 counter-screen; A549 ARE-Fluc cells, CellTiter-Fluor viability, 18-24 h; Potency, µM (doses to about 46 µM), usual class: inhibitors; 390,000 tested, 0.16% active
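A549 ARE-Fluc cells in 5% FBS OPTI-MEM, 5000 cells/well, rested 2 h then exposed to compounds in concentration-response for 18-24 h at 37 °C. Viability by CellTiter-Fluor fluorescence (Ex 405/Em 525) after 30 min; luciferase luminescence (BugLite, 15 min, RT) read afterwards.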
Nrf2 inh = blocks Nrf2 signaling. A549 ARE-Fluc reporter, luciferase luminescence, 18-24 h. Potency, µM (doses to about 46 µM), hits mostly inhibitors. 360,000 tested, 2.1% active; also: nearly all actives have a fitted effect of over 60% in size
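In this cell-based qHTS, ARE-driven firefly luciferase in A549 cells reports Nrf2 activity; the luminescent signal after BugLite lysis is the measured value, with a prior CellTiter-Fluor read for cell health.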
ERG-DNA inh = blocks human ERG Ets domain binding to DNA. 370,000 tested, 0.028% active. fluorescence polarization, His-ERG Ets domain / labelled DNA. P11308. Potency, µM (doses to about 76.9 µM), actives largely listed as inhibitors; active = well fitted inhibition curve with a large enough effect in the polarisation, with a control signal flat; inconclusive = small, poorly fitted or top-dose-only effect, or effect the other way, or a change in a side signal; inactive = no such curve, though single readings can be large or run the other way; the % refers to the polarisation;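 also: polarization taken with two DNA probes labelled with fluorescein and Texas red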
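His-tagged ERG Ets domain (1 uM in the protein solution; 300mM KCl, 50mM Tris-HCl, 1mM EDTA, 1mM DTT, pH 7.5) received compound, then a probe mix of 5 nM fluorescein-DNA and 100nM Texas-615-DNA. Fluorescence polarization was read for both dyes.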
LDHA inh = blocks human lactate dehydrogenase A. activity change, % (values are at about 110 or 230 µM). 480,000 tested, 0.15% active. purified LDHA, NADH/diaphorase-resazurin fluorescence; hits give low values. P00338. AID 1347041; in the data active = activity change below about -30%; inconclusive = mostly about -25% to -30%
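Human LDH5 (2 nM) was incubated with 0.06 mM NADH and 0.2 mM pyruvate for 5 min at room temperature in Tris pH 7.4. Remaining NADH was coupled through diaphorase/resazurin, and resorufin fluorescence was read at 0 and 20 min.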
Nrf2 ARE act = Nrf2 pathway activation; Potency, µM (top dose mostly 46.1 µM), actives largely listed as activators; AREc32 ARE-luciferase reporter (MCF7-derived line), luminescence, 24 h; 410,000 tested, 0.31% active; also: nearly all actives have a fitted effect of over 65% in size
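AREc32_Fluc, 1000 cells/well, OPTI-MEM + 5% FBS, o/n 37 deg C 5% CO2; 23 nL cpd by pin tool, 24 hr; Steady-Glo 30 min RT, luminescence.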
A number is an active result; n = inactive; u = inconclusive; x = not tested or not shown; ! = repeats disagree; [ ] = remark or other dose. Compounds with a hit are over-represented: about 2.7% of the library has one in this group of screens. Unless noted, calls follow the shape of the dose curve; as a rule, active = well fitted curve in the direction sought with a large enough effect; inconclusive = small, poorly fitted or top-dose-only effect, or another doubt; inactive = no such curve, though single readings can be large; an effect the other way counts as inactive or inconclusive.

SMILES | 12-LOX inh | A549 viability | Nrf2 inh | ERG-DNA inh | LDHA inh | Nrf2 ARE act
COc1cccc(C(=O)NCCN2CCN(c3ccccc3)CC2)c1 | 16µM | n | u | n | n | n
COc1cccc(-c2cncnc2NCc2ccccc2OC)c1 | n | x | x | x | x | x
O=C(Nc1ccc(F)c(Cl)c1)c1ccc(Cl)cc1N1CCCC1=O | u | x | x | x | n | x
Cc1cc(Br)cn2c(Cc3cccc(Cl)c3)c(-c3ccco3)nc12 | u | x | x | x | n | u
COc1ccccc1/C=C/C(=O)c1ccc(OCc2ccccc2)cc1OCc1ccccc1 | n | x | x | x | n | x
Cn1cc([N+](=O)[O-])c(C(=O)Nc2ccc(-c3nc4ccccc4o3)cc2)n1 | n | n | n | n | n | 5µM
CC1CCC(C(=O)NC(C(=O)OCC(=O)c2ccccc2)C(C)C)CC1 (stereo not drawn) | u | n | 16.4µM | n | n | n
COCCn1c(-c2ccc(SC)cc2)nc2c1c(=O)[nH]c(=O)n2CC(C)C | n | n | n | n | n | n
CCNC(=S)N/N=C(/C)c1cccc(F)c1 | u | x | x | x | n | x
COc1ccc2c(c1)c1nc3ccccc3nc1n2CC(=O)OC(C)C | n | n | 4.6µM | u | n | n
O=C(Nc1cccnc1)Nc1ccc(Cl)cc1Cl | 25µM | n | n | n | n | n
Cc1ccccc1C(=O)Nc1ccc2nc(N3CCN(CCC#N)CC3)cc(C(=O)O)c2c1 | u | x | x | x | n | x
Cc1ccc(S(=O)(=O)Nc2nc3ccccc3nc2N2CCCCC2)cc1 | u | x | x | x | n | x
Cc1cc(SCC(NC(=O)c2ccccc2)C(=O)O)c2cc(Br)ccc2n1 (stereo not drawn) | n | x | x | x | n | x
O=C(O)c1ccccc1NS(=O)(=O)c1cccc(-n2sc3ccccc3c2=O)c1 | 0.224µM | n | n | n | -70.7 | n
O=C(CCN1C(=O)/C(=C/c2ccccc2F)SC1=S)NCCCN1CCOCC1 | n | u | u | n | n | n
COCc1ccc(C(=O)Nc2cccc(S(=O)(=O)N(C)c3ccccc3)c2)cc1 | n | n | 18.4µM | n | n | n
O=C(c1ccc2ncsc2c1)N1CCCCC1 | n | n | n | n | n | n
CN(c1ccccc1)S(=O)(=O)c1cccc(NC(=O)c2ccc3ncsc3c2)c1 | n | n | 16.4µM | n | n | n
C/C(=N\Nc1ccccc1Br)c1ccc(-c2ccccc2)cc1 | 0.71µM | x | x | x | n | x
CN1CCN(c2ccc3ncc(Nc4cccc(C(F)(F)F)c4)n3n2)CC1 | n | x | x | x | x | x
COc1cccc(NC(=O)Nc2cc(C(=O)NCc3cccc(F)c3)ccc2N2CCOCC2)c1 | n | x | x | x | n | x
COc1ccc(-c2cc3ccccc3[nH]2)cc1 | u | n | u | n | n | n
Cc1ccc(OCC(=O)NCCC2CCN(C(=O)Nc3ccc(F)cc3)CC2)cc1 | n | x | x | x | x | x
CSc1nc2c(=S)[nH]c(=S)[nH]c2s1 | 14µM | x | x | x | n | n
SMILES | 12-LOX inh | A549 viability | Nrf2 inh | ERG-DNA inh | LDHA inh | Nrf2 ARE act
COC(=O)c1ccccc1NC(=O)c1cccc(N2CCCN(Cc3ccc(Cl)cc3)C2=O)c1 | u | x | x | x | n | x
Cc1oc(-c2cc(F)ccc2F)nc1CN1CCN(c2ncnc3ccccc23)CC1 | n | n | 25.9µM | n | n | n
Cc1cccc(NS(=O)(=O)c2ccc(NC(=O)N3CCCCC3)cc2)c1 | n | n | 18.4µM | n | n | n
CCc1c(C)sc(NC(=O)c2ccoc2C)c1C(N)=O | 11µM | n | u | n | n | n
CCOC(=O)Cc1csc(NC(=O)CSc2ncnc3c2cnn3-c2ccccc2Cl)n1 | n | n | 20.6µM | n | n | n
Oc1ccc(CNc2ccc(F)cc2)c2cccnc12 | u | u | 7.3µM | n | n | n
Cc1ccc(C(=O)CSc2ncnc3ccccc23)o1 | n | n | u | n | n | 13µM
O=C(O)c1cc(-c2ccc(/C=N/NC(=S)Nc3ccccc3)o2)ccc1Cl | 28µM | n | n | n | n | n
O=C(Nc1ccc2ccccc2c1)Nc1nnc(-c2ccncc2)s1 | x | x | x | x | n | x
CC(C(=O)Nc1ccccc1)c1ccc(-c2ccccc2)c(F)c1 (stereo not drawn) | x | n | 10µM | n | n | n
COc1ccc(CNCc2ccc(C)cc2)c(OC)c1 | u | n | n | n | n | n
Cn1c(=O)c2c(ncn2CC(=O)Nc2ccccc2)n(C)c1=O | n | n | n | n | n | n
O=[N+]([O-])c1ccc(Cl)cc1CN1CCCCCC1 | 5µM | n | n | n | n | n
COc1ccc(C2C(C#N)=C(N)OC3=C2C(=O)CC(C)(C)C3)c2ccccc12 (stereo not drawn) | 7.9µM | x | x | x | n | x
CC(C)NC(=O)C(C)c1ccc([N+](=O)[O-])cc1 (stereo not drawn) | n | x | x | x | n | x
O=C(Nc1nnc(CSCc2ccc(F)cc2)s1)c1cccc([N+](=O)[O-])c1 | n | u | 18µM | n | n | n
CCN1/C(=C/c2ccc3cc(C)ccc3[n+]2C)Sc2ccc3sccc3c21 | 45µM | n | 18µM | n | n | n
Clc1cccc(N2CCN(Cc3ccc(Br)o3)CC2)c1 | u | n | n | n | n | n
CC(=O)Nc1cc(-c2ccc(=O)n(CC(=O)Nc3c(C)cc(C)cc3C)n2)ccc1C | n | x | x | x | n | x
CCc1sc(C(=O)NCCC(C)C)cc1C | n | x | x | x | n | x
CCCCOc1ncnc2c1[nH]c1ccc(F)cc12 | n | n | 2.1µM | x | n | n
CCn1c2ccccc2c2cc(CNCCc3c[nH]c4ccccc34)ccc21 | 40µM | x | x | x | n | x
O=c1[nH][nH]cc1C=Nc1ccccc1Cl | n | n | n | n | n | n
CCNC(=S)Nc1ccc(OCc2nc3ccccc3s2)cc1 | 45µM | n | u | n | n | n
COc1ccc(-c2[nH]nc3c2C(c2ccc4c(c2)OCO4)CC(=O)O3)cc1 (stereo not drawn) | 45µM | x | x | x | n | x
COc1cccc(NC(=O)Cn2cc(C#N)c3cc(Br)ccc32)c1 | u | x | x | x | n | x
